The source of these data is PubChem BioAssay (NCATS).

Inconclusive results are not listed. Unmarked numbers belong to inactive results. The source made the active and inactive calls. Calls follow the shape of the dose curve; as a rule, active = well fitted curve in the direction sought with a large enough effect; inconclusive = small, poorly fitted or top-dose-only effect, or another doubt; inactive = no such curve, though single readings can be large; an effect the other way counts as inactive or inconclusive. *1 amine or outer side, *2 acyl side, *3 side chain or, on linkers, in order; H or OH if unused. Where a SMILES comes first, the peptide text is derived from it. Bridges are numbered along the chain shown (N, C = ends). X6 = O=C(CCC[*:2])[*:1]

Assay [1] can be described thus: Primary qHTS for inhibitors of nuclear receptor binding SET domain protein 2 (NSD2) in an isogenic RCH-ACV NSD2 p.E1099K mutant (9B) (AID 1645876). In general terms: Quantitative high-throughput screening tests each substance at several concentrations.
A short description of assay [2]: Primary qHTS for inhibitors of nuclear receptor binding SET domain protein 2 (NSD2) in an RCH-ACV wild type WT cells (2C) (AID 1645877).
% is scaled to controls: 0 for no effect and ±100 for the full control effect; potency is read from the fitted curve at half-maximal effect.
Also: nearly all actives have a fitted effect of over 70% in size.

In the case of `CC1=C2C(=O)O[C@@H](c3ccoc3)[C@]2(C)CCC1`, the Potency entry in assay [1] and in assay [2] was “inactive” in each case.
As for `CC1CCC2(C)C(CC(O)C(O)C23CO3)C1(C)CCC1=CC(=O)OC1O` (stereo unspecified), in assay [1], the Potency result was “inactive”.
For the compound `CCC(C)(O)C(O)C(=O)OCc1ccc(O[C@@H]2O[C@H](CO)[C@@H](O)[C@H](O)[C@H]2O)c(OC)c1` (stereo partly specified), the Potency entry in assay [1] and in assay [2] was “inactive” each time.
Regarding `COc1cc2c(cc1O)CCN[C@]21CS[C@@H]2c3c(OC(C)=O)c(C)c4c(c3[C@H](COC1=O)N1[C@@H]2[C@H]2c3c(cc(C)c(OC)c3O)C[C@@H]([C@@H]1O)N2C)OCO4`, the Potency in assay [1] was 1.7 nM (active); in assay [2], 1.4 nM (active).
The corresponding values for `C/C=C/C=C/C(CC(=O)O)Nc1ccc(C=O)cc1` (stereo unspecified) are “inactive” and “inactive”.
Turning to `O=C(O[C@H]1[C@@H]2C[C@@H]3OC[C@@](O)([C@H]2[C@H](O[C@@H]2O[C@H](CO)[C@@H](O)[C@H](O)[C@H]2O)O3)[C@@H]1O)c1ccccc1`, the Potency result in assay [1] and in assay [2] was “inactive” each time.
Take `C[C@H]1[C@H](C)CC[C@]2(C(=O)O[C@@H]3O[C@H](CO)[C@@H](O)[C@H](O)[C@H]3O)CC[C@]3(C(=O)O)C(=CCC4[C@@]5(C)CC[C@H](O[C@@H]6O[C@H](CO)[C@@H](O)[C@H](O)[C@H]6O)C(C)(C)C5CC[C@]43C)[C@H]12` (stereo partly specified): the activity change, negative = viability loss in assay [1] was -7.26% [at 9.23 µM]. Besides, in assay [2], the activity change, negative = cell killing is -8.94% [at 9.23 µM].
The corresponding values for `COc1cc(O[C@@H]2O[C@H](CO)[C@@H](O)[C@H](O)[C@H]2O)c(CCC(=O)OC[C@H]2O[C@@H](Oc3cc(OC)c(C4OC(=O)C(C)(O)C4O)cc3CCC(=O)O)[C@H](O)[C@@H](O)[C@@H]2O)cc1C1OC(=O)C(C)(O)C1O` (stereo partly specified) are -2.96% [at 9.23 µM] and -6.02% [at 9.23 µM].
Regarding `COc1ccc(C(OC2OC(CO)C(O)C(O)C2O)C(C)O)cc1` (stereo unspecified), the Potency result in assay [1] and in assay [2] was “inactive” each time.
With `CC(=O)c1c(C)cc(O)cc1O[C@@H]1O[C@H](CO)[C@@H](O)[C@H](O)[C@H]1O`, the Potency result in assay [1] and in assay [2] was “inactive” each time.
With `CC(/C=C/C1(O)C(C)(C)CC(O)CC1(C)O)OC1OC(CO)C(O)C(O)C1O` (stereo unspecified), the Potency entry in assay [1] and in assay [2] was “inactive” each time.
On to `CC1(C)CC[C@]2(C(=O)O)CC[C@]3(C)C(=CCC4[C@@]5(C)CCC(O[C@@H]6OC[C@H](O)[C@H](O)[C@H]6O[C@@H]6O[C@H](CO)[C@@H](O)[C@H](O)[C@H]6O)[C@@](C)(CO)C5CC[C@]43C)[C@@H]2C1` (stereo partly specified), for which the Potency result in assay [1] and in assay [2] was “inactive” each time.
Take `CC1(C)CCC[C@@]2(C)[C@H]1[C@H](O)C=C1COC(=O)[C@@]12O`: the Potency entry in assay [1] and in assay [2] was “inactive” in each case.
With `CC(C)(O)C1CC=C(C(=O)OCC2OC(Oc3c(O)cc(C(=O)O)cc3O)C(O)C(O)C2O)CC1` (stereo unspecified), the Potency result in assay [1] and in assay [2] was “inactive” each time.
On to `COC(=O)[C@@]1(O)C=CC[C@@H]2[C@@]3(C)C[C@@H](c4ccoc4)OC(=O)[C@H]3CC[C@]21C`, for which the Potency entry in assay [1] and in assay [2] was “inactive” each time.
With `CC1(CCC(=O)O)C(=O)C=CC23CC4CC(OC4(C)C2O)C13` (stereo unspecified), the Potency result in assay [1] and in assay [2] was “inactive” in each case.
On to `C=C[C@H]1[C@H](O[C@@H]2O[C@H](CO)[C@@H](O)[C@H](O)[C@H]2O)OC=C2C(=O)OCC[C@]21O`, for which the Potency entry in assay [1] and in assay [2] was “inactive” each time.
Consider `C[C@@H]1CC[C@]2(C(=O)O[C@@H]3O[C@H](CO)[C@@H](O)[C@H](O)[C@H]3O)CC[C@]3(C)C(=CCC4[C@@]5(C)C[C@@H](O)[C@H](O)C(C)(C)C5CC[C@]43C)C2[C@]1(C)O` (stereo partly specified), for which the Potency result in assay [1] and in assay [2] was “inactive” in each case.
`OCCc1ccc(O[C@@H]2O[C@H](CO)[C@@H](O)[C@H](O)[C@H]2O)c(O)c1`: the Potency entry in assay [1] and in assay [2] was “inactive” in each case.
Consider `CCNC(=O)[C@@H]1CCCN1C(=O)[C@H](CCCN=C(N)N)NC(=O)[C@H](CC(C)C)NC(=O)[C@@H](C)NC(=O)[C@H](Cc1ccc(O)cc1)NC(=O)[C@H](CO)NC(=O)[C@H](Cc1c[nH]c2ccccc12)NC(=O)[C@H](Cc1cnc[nH]1)NC(=O)[C@@H]1CCC(=O)N1`, for which the Potency entry in assay [1] and in assay [2] was “inactive” throughout.
Regarding `CC[C@H](C)[C@@H]1NC(=O)[C@H](Cc2ccc(OC)cc2)NC(=O)CCCSC[C@@H](C(=O)N2CCC[C@H]2C(=O)N[C@@H](CC(C)C)C(=O)NCC(N)=O)NC(=O)[C@H](CC(N)=O)NC(=O)[C@H](CCC(N)=O)NC1=O` (Y(Me)IQNCPLG-NH2; linker N-5 via X6), the Potency result in assay [1] and in assay [2] was “inactive” throughout.
On to `CC(/C=C/[C@]1(O)[C@@]2(C)CO[C@@]1(C)C[C@@H](O)C2)=C\C(=O)O[C@@H]1O[C@H](CO)[C@@H](O)[C@H](O)[C@H]1O`, for which the Potency result in assay [1] and in assay [2] was “inactive” each time.
Regarding `COc1cc(CCc2ccccc2)c(C(=O)O)c2c1CC(C(C)(C)O)O2` (stereo unspecified), the Potency result in assay [1] and in assay [2] was “inactive” throughout.
With `CC1CCC2(C)C(CC(O)C(O)C23CO3)C1(C)CCC1=CC(O)OC1=O` (stereo unspecified), the Potency result in assay [1] and in assay [2] was “inactive” in each case.
Regarding `C/C=C(\C)C(=O)O[C@H]1[C@@H](O[C@]2(COC(=O)CC(C)C)O[C@H](COC(=O)C(C)C)[C@@H](OC(C)=O)[C@@H]2O)O[C@H](COC(C)=O)[C@@H](O)[C@@H]1O`, the Potency result in assay [1] and in assay [2] was “inactive” each time.
Turning to `CC[C@H]1OC(=O)C[C@@H](O)[C@H](C)[C@@H](O[C@@H]2O[C@H](C)[C@@H](O)[C@H](N(C)C)[C@H]2O)[C@@H](CCN2C[C@H](C)C[C@H](C)C2)C[C@@H](C)C(=O)/C=C/C(C)=C/[C@@H]1CO[C@@H]1O[C@H](C)[C@@H](O)[C@@H](OC)[C@H]1OC`, the Potency entry in assay [1] and in assay [2] was “inactive” in each case.
